In PubChem BioAssay AID1578 (Sanford-Burnham Center for Chemical Genomics, 2009) one finds inhibition data, which are given here for 36 compounds.

About 3,000 (1%) of roughly 290,000 compounds were called active. The sample as a whole holds a higher share of actives than the screen did. Values without a mark were called inactive. Rule as the data show it: active = inhibition mostly above about 36% (no sharp cut-off); inactive = mostly below about 34%.

A short description of this test: inhibition of NOD1-driven NF-kB reporter – cell-based, luminescence, uHTS, primary screen (AID 1578).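 Also: HEK-293T reporter cells stimulated with the NOD1 agonist gamma-tri-DAP.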 The note with it: NOD1-driven NF-kB luciferase reporter cells, at 4 µM, hits give high values. In general terms: A reporter such as luciferase makes a cellular process visible.
A word on the inhibition: it is the change of the read-out against control, counted positive when it falls. Turning to `COc1cc2ccccc2cc1C(=O)Nc1ccc2oc(=O)ccc2c1`, the inhibition was 46.4%.

For the compound `Cc1nc2ccc(NC(=O)c3ccc(S(=O)(=O)N(C)c4ccccc4)cc3)cc2s1`, the inhibition was 17.6%.

In the case of `CC(NC(=O)CSc1ncn[nH]1)c1ccc(Cl)cc1Cl` (stereo unspecified), the inhibition is -18%.

Regarding `CN1CCN(C(=O)/C(=C/c2ccccc2F)NC(=O)c2ccccc2)CC1`, the inhibition was -17.7%.

`Cc1ccc(/C=N/N2CCN(C3c4ccccc4-c4ccccc43)CC2)s1`: the inhibition was 0.2%.

Regarding `CCc1nc(Nc2ccc(OC)c(OC)c2)c2nnn(Cc3ccccc3Cl)c2n1`, the inhibition was 58.7% (active).

Turning to `Cc1ccc2c(=O)cc(C(=O)NC3CCS(=O)(=O)C3)oc2c1` (stereo unspecified), the inhibition was -12%.

Regarding `O=C(Nc1ccc(NC(=O)c2ccc(Cl)c(S(=O)(=O)N3CCOCC3)c2)cc1)c1ccccc1`, the inhibition was -18.3%.

For the compound `COC(=O)N(NC(=O)C(O)(c1ccccc1)c1ccccc1)c1ccc(C)cc1`, the inhibition is -13%.

`COC(=O)C1CCN(C(=O)C2CCC(=O)N(CCc3cccc(F)c3)C2)CC1` (stereo unspecified): the inhibition was -26.6%.

`COc1cc(NC(C)=O)ccc1-c1cc2ccccc2oc1=O`: the inhibition is 34.7%.

With `CCCCCc1cc(=O)oc2c(C(CCN3CCCCC3)c3ccc4c(c3)OCO4)c(OC)cc(OC)c12` (stereo unspecified), the inhibition was 2.9%.

Regarding `O=C(Nc1ccc(C(=O)N2CCOCC2)cc1)Nc1cccc(C(F)(F)F)c1`, the inhibition is 60% (active).

Turning to `CN(C)c1ccc(NC(=O)c2cnsn2)cc1`, the inhibition was 65.7% (active).

With `Cc1oc(-c2cc(F)ccc2F)nc1CN1CCN(c2cnccn2)CC1`, the inhibition was -26%.

With `C=CCN1C(=O)/C(=C2/C(=O)N(CC(=O)O)c3ccccc32)S/C1=N/c1nccs1`, the inhibition was -5.4%.

Take `CCOC(=O)c1sc(NC(=O)C(C)Sc2nnc(N)s2)nc1C` (stereo unspecified): the inhibition is -12.9%.

Turning to `Brc1ccc2ncnc(NCc3ccccc3)c2c1`, the inhibition is 93.1% (active).

In the case of `COc1ccc(NC(=O)c2cc(-c3cc(Cl)ccc3O)n[nH]2)c(OC)c1`, the inhibition was -3.3%.

Regarding `COc1ccc(CNC(=O)CN(Cc2ccc(F)cc2)C(=O)c2csnn2)cc1`, the inhibition was -24.5%.

As to `CCOc1ccc(C(=O)COC(=O)CC)cc1`, the inhibition is -16%.

Turning to `CCN1CCN(Cc2ccc(NC(=O)c3ccc(C)c(NC(=O)C(=O)c4c[nH]c5ccccc45)c3)cc2C(F)(F)F)CC1`, the inhibition is 67.1% (active).

As for `CCOC(=O)c1c(C)[nH]c(C(=O)O)c1C`, the inhibition is 7.9%.

On to `Cc1ccc(-c2ccc(/C=N/n3cnnc3)o2)cc1Cl`, for which the inhibition is -11.3%.

Turning to `CCOC(=O)C(CCc1nnc(N)s1)C(=O)OCC`, the inhibition was -16.9%.

Regarding `COc1ccc(OC)c(C(=O)NC(CC(N)=O)c2ccc(N3CCC(N4CCCC4)CC3)c([N+](=O)[O-])c2)c1` (stereo unspecified), the inhibition was 5.4%.

As for `CN1CCCN(C(=O)/C=C/c2ccc(F)cc2)CC1`, the inhibition was -22.5%.

For `N#CCSc1n[nH]c2nc3c(c(=O)n12)C1(CCCCC1)Cc1ccccc1-3`, the inhibition is 48% (active).

Turning to `O=C(Cc1ccccc1)c1ccc2c(c1)OCCO2`, the inhibition was -43.1%.

Regarding `O=C(/C=C/Nc1ccc(Br)cc1F)c1ccco1`, the inhibition was 53.7% (active).

For `O=C(Cc1n[nH]c(=O)c2ccccc12)Nc1cccc(S(=O)(=O)N2CCCC2)c1`, the inhibition is 0.5%.

As for `CC(NC(=O)c1cc(COc2ccc3ncccc3c2)on1)c1ccc(F)cc1` (stereo unspecified), the inhibition is 7.2%.

With `O=C(CCl)N1CCN2C(=O)c3ccccc3C12c1ccc(Cl)cc1` (stereo unspecified), the inhibition was 87.1% (active).

`CCOc1ccc(NC(=O)CN(C)c2nnnn2-c2ccccc2)cc1OCC`: the inhibition is 39%.

As to `Cc1ccc(NS(=O)(=O)c2ccc(-c3cnc(C4CC4)o3)cc2)cc1`, the inhibition is 37.3%.

Regarding `COc1cc(NC(=O)CC(C)n2ccnc2)cc(OC)c1` (stereo unspecified), the inhibition is -0.2%.
